Reference: PubChem BioAssay
Calls of active or inactive are those of the source.

What was measured:
[1] = system: PRMT1 (protein arginine N-methyltransferase 1); assay: PRMT1 binders on small-molecule microarrays, primary screen, biochemical, small-molecule microarray, 635 nm fluorescence (AID 1088); details: small-molecule microarray binding, higher = more signal;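 note: binding of Prmt1 protein to compounds spotted on small-molecule microarray slides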
[2] = yeast growth modulation, basal conditions, primary screen, YJM789 clinical isolate, OD600, 24 h (AID 1089);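 note: growth of clinical yeast isolate S. cerevisiae YJM 789 seeded 1000 cells per well; test concentration not given here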; details: S. cerevisiae YJM789 growth, higher = more signal, called active from +8 up or from −8 down
[3] = fission yeast growth modulation, primary screen, strain 972, OD600, 24 h, no modulator (AID 1090);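 note: basal condition with compound alone and no growth modifier present; test concentration not given here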; details: S. pombe 972 growth, higher = more signal, called active from +8 up or from −8 down
[4] = S. cerevisiae growth modulation with rapamycin, primary screen, strain BY4716, OD600, 96 h (AID 1091); details: higher = more signal, called active from +8 up or from −8 down; note: test concentration not given here
[5] = target: Torsin-1A-interacting protein 2 (Homo sapiens) (UniProt Q8NFQ8); assay: LULL1 binders on small-molecule microarray, primary screen, cell lysate, human LULL1 lysate, 635/667 nm fluorescence (AID 1092); details: hLULL1 lysate binding, 635 nm fluorescence, higher = more signal;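 note: probe is lysate of COS7 cells overexpressing human LULL1; score merges per-feature 667 nm fluorescence with signal-to-noise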
Sequence of Torsin-1A-interacting protein 2 (Homo sapiens) (Q8NFQ8 whole entry, looked up): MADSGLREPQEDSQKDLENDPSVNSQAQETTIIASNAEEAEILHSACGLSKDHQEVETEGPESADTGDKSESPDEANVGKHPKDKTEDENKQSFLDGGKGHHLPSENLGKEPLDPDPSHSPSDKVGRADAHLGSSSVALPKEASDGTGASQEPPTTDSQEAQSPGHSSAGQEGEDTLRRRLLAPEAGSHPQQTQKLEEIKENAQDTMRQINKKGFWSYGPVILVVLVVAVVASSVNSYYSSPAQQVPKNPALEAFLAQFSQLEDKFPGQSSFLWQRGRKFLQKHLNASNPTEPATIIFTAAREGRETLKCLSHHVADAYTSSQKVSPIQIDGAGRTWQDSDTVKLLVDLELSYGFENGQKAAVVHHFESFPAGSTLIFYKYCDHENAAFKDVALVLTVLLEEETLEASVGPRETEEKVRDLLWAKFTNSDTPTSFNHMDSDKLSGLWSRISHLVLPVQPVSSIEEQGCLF

[6] = E. coli growth modulation, two-sided OD650, primary screen, E. coli filamentation project, strain DRC41, 24 h (AID 1093); details: OD650, 24 h, higher = more signal, called active from +8 up or from −8 down;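 note: MC1000 strain lacking acrAB efflux and sulA so SOS filamentation is blocked; test concentration not given here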
[7] = small-molecule microarray binders of probe aLefty2, primary screen, biochemical, biotinylated probe, 635/667 nm fluorescence (AID 1094); details: higher = more signal;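 note: score merges spot fluorescence near 667 nm with spot signal-to-noise ratio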
[8] = system: Noggin (protein binding on small-molecule microarray); assay: Noggin binders on small-molecule microarray, primary screen, biochemical, 635/667 nm fluorescence (AID 1095); details: 635 nm fluorescence, higher = more signal;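 note: score merges 667 nm feature fluorescence with signal to noise over triplicate slides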
[9] = target: Neurogenic locus notch homolog protein 3 (Homo sapiens) (UniProt Q9UM47); assay: NOTCH3 binders on small-molecule microarray, primary screen, biochemical, 635/667 nm fluorescence (AID 1096); details: NOTCH3 binding, 635 nm fluorescence, higher = more signal
Sequence of Neurogenic locus notch homolog protein 3 (Homo sapiens) (Q9UM47 whole entry, looked up): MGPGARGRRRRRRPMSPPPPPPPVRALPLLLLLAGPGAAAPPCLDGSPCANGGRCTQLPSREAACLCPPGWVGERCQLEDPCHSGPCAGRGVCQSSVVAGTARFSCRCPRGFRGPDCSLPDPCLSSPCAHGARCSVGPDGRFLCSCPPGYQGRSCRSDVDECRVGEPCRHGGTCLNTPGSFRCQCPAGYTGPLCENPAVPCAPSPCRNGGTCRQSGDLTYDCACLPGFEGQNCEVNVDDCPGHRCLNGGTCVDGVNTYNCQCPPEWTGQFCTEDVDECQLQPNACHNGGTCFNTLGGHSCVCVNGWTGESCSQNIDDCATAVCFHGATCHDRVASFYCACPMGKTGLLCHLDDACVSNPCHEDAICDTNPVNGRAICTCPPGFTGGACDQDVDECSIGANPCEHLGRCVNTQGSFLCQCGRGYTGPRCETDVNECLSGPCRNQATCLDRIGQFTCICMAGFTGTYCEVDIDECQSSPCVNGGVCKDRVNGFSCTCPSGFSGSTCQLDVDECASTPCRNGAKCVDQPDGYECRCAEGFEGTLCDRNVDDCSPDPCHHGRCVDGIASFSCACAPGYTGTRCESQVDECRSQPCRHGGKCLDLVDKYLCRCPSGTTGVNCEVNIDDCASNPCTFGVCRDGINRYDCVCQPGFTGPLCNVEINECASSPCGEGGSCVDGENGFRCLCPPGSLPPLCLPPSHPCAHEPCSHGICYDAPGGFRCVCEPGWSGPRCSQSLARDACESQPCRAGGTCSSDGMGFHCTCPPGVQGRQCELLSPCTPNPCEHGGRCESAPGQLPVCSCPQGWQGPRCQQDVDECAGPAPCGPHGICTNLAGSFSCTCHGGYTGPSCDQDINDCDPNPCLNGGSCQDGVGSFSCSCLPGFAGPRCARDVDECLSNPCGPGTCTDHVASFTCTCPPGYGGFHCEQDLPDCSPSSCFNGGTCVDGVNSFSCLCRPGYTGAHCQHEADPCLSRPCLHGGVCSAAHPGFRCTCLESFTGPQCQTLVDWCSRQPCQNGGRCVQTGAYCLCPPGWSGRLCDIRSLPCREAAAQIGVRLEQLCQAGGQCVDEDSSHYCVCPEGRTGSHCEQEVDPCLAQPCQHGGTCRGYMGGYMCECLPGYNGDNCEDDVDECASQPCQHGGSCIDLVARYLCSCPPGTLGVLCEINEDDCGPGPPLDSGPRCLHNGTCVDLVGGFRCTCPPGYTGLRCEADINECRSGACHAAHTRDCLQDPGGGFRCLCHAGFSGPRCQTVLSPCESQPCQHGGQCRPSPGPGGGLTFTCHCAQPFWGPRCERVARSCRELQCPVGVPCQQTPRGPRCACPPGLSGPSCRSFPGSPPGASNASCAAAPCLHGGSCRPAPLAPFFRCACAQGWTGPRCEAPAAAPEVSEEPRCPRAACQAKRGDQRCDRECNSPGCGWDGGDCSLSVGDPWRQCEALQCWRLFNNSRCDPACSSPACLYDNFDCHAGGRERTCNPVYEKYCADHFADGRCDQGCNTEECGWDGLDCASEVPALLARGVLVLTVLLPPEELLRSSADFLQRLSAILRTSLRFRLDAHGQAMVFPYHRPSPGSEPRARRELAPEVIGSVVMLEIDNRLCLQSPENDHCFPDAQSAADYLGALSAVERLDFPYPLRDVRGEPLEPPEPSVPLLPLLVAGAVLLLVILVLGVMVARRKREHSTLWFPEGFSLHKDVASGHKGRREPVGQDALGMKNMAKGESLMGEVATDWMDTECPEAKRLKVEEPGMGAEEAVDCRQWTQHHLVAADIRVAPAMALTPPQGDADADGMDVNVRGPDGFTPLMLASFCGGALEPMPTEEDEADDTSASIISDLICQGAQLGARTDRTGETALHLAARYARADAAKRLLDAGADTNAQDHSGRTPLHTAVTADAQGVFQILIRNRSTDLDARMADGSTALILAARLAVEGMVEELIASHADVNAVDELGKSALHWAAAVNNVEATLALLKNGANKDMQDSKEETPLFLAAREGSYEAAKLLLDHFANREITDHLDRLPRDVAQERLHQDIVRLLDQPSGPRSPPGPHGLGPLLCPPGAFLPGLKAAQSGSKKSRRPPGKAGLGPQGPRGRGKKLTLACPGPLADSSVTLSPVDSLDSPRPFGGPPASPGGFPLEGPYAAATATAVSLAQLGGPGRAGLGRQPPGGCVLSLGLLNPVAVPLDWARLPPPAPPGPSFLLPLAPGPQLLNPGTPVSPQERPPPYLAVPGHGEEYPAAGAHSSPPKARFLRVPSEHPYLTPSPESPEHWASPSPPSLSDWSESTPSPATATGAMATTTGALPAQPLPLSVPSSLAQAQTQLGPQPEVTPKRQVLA

[10] = small-molecule microarray binders of probe aEGFR, primary screen, biochemical, biotinylated probe, 635/667 nm fluorescence (AID 1097); details: higher = more signal;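 note: probe is a biotinylated anti-EGFR antibody binding compounds printed on slides; score combines fluorescence near 667 nm and signal to noise of each spot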
[11] = system: Plasmodium falciparum Sir2 (PF13_0152, Sir2A); assay: pfSir2 binders on small-molecule microarrays, primary screen, biochemical, small-molecule microarray, 635 nm fluorescence (AID 1098); details: small-molecule microarray binding, fluorescence 635 nm; higher = more signal;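 note: score merges spot fluorescence intensity with its signal-to-noise ratio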
[12] = small-molecule microarray binders of probe aDKK1, primary screen, biochemical, biotinylated probe, 635/667 nm fluorescence (AID 1099); details: higher = more signal;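 note: score merges 667nm spot fluorescence with signal to noise across triplicate slides; reference of the scale not given here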
[13] = small-molecule microarray binders of probe aCHRDL2, primary screen, biochemical, biotinylated probe, 635/667 nm fluorescence (AID 1100); details: higher = more signal
[14] = splicing luciferase reporter signal modulators, primary screen, spliceosome inhibition project, cell-based, HEK293, splice +/- reporter (AID 1101); details: luminescence, 24 h, higher = more signal, called active from +8 up or from −8 down;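 note: HEK293 cells carrying a splicing-competent luciferase reporter gene; test concentration not given here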
[15] = target: Fibroblast growth factor 10 (Homo sapiens) (UniProt O15520); assay: FGF10 binders on small-molecule microarrays, primary screen, biochemical, small-molecule microarray, 635 nm fluorescence (AID 1102); details: FGF10 binding, fluorescence 635 nm, higher = more signal
Sequence of Fibroblast growth factor 10 (Homo sapiens) (O15520 whole entry, looked up): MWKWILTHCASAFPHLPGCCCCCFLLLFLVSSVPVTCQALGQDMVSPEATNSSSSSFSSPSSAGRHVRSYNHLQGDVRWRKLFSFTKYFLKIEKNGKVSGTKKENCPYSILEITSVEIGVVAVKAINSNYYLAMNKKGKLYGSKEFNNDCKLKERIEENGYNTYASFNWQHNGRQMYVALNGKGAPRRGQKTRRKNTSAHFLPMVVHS

[16] = system: glycogen synthase kinase-3 (GSK3A per assay name; protocol says GSK3B); assay: GSK3 binders on small-molecule microarrays, primary screen, biochemical, small-molecule microarray, 635 nm fluorescence, GSK3A (AID 1103); details: small-molecule microarray binding, fluorescence 635 nm; higher = more signal; note: the record names both GSK3A and GSK3B
[17] = target: Epidermal growth factor receptor (Homo sapiens) (UniProt P00533); assay: EGFR binders on small-molecule microarrays, primary screen, biochemical, small-molecule microarray, 635 nm fluorescence (AID 1104); details: EGFR binding, higher = more signal;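 note: score merges 667 nm emission intensity with spot signal to noise over triplicate slides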
Sequence of Epidermal growth factor receptor (Homo sapiens) (P00533 whole entry, looked up): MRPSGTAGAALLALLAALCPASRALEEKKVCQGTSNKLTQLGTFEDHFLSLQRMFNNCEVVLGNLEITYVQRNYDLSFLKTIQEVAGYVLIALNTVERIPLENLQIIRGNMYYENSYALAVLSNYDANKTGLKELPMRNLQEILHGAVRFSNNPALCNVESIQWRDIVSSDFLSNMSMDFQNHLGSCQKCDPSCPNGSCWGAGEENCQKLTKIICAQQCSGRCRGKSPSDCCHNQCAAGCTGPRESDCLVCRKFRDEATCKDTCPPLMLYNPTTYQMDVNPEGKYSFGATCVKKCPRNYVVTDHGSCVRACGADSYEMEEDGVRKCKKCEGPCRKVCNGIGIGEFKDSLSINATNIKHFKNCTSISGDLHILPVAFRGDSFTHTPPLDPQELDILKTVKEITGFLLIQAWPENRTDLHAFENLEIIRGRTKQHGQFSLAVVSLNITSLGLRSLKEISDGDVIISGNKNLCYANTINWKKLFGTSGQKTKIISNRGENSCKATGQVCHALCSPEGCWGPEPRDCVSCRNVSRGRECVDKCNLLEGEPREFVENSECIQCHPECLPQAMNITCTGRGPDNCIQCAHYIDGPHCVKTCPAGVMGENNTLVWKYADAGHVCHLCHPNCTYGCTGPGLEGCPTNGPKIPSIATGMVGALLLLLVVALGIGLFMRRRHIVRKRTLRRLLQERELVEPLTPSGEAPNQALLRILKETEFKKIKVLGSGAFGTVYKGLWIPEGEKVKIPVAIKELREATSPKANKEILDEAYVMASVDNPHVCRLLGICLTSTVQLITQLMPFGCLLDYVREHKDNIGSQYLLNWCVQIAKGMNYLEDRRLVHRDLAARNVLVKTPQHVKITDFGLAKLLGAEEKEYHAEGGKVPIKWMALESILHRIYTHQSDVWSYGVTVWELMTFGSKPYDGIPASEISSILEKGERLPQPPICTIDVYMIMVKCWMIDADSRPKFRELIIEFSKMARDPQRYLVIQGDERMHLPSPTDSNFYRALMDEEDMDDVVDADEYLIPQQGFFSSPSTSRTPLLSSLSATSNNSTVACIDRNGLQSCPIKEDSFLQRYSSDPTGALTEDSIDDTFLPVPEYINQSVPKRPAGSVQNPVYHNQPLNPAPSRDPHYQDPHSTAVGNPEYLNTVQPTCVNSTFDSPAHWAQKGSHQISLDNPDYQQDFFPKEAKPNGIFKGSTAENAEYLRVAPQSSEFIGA

[18] = target: Follistatin-related protein 3 (Homo sapiens) (UniProt O95633); assay: FSTL3 binders on small-molecule microarrays, primary screen, biochemical, small-molecule microarray, 635 nm fluorescence (AID 1105); details: FSTL3 binding, higher = more signal;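 note: score merges emission near 667 nm and signal to noise per printed spot across three slides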
Sequence of Follistatin-related protein 3 (Homo sapiens) (O95633 whole entry, looked up): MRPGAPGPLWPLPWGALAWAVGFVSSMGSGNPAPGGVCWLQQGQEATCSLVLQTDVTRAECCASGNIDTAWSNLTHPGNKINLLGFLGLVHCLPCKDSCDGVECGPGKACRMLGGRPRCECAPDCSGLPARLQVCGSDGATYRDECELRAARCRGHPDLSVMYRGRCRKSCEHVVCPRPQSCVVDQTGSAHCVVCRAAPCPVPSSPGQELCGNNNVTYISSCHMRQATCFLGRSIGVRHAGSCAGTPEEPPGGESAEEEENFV

[19] = target: Dickkopf-related protein 1 (Homo sapiens) (UniProt O94907); assay: DKK1 binders on small-molecule microarrays, primary screen, biochemical, small-molecule microarray, 635 nm fluorescence scan (AID 1106); details: DKK1 binding, higher = more signal;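 note: score merges emission near 667 nm with signal to noise over three replicate slides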
Sequence of Dickkopf-related protein 1 (Homo sapiens) (O94907 whole entry, looked up): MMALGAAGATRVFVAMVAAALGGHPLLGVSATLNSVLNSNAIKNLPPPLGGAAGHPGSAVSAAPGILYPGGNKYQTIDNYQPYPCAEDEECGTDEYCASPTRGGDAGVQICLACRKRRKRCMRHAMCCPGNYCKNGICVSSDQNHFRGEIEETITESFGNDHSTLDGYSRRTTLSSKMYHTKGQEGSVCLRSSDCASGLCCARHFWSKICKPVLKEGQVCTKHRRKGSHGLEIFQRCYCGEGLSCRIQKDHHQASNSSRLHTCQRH

[20] = system: Inhibin beta A chain (activin A); assay: INHBA (activin A) binders on microarrays, primary screen, biochemical, small-molecule microarray, 635 nm fluorescence scan (AID 1107); details: small-molecule microarray binding, higher = more signal;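 note: mouse activin A protein probed at 4.33 µg/mL on printed slides; score merges bound-protein fluorescence near 667 nm with spot signal-to-noise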

SMILES | composite z-score [1] | z-score [2] | z-score [3] | z-score [4] | composite z-score [5] | z-score [6] | composite z-score [7] | composite z-score [8] | composite z-score [9] | composite z-score [10] | composite z-score [11] | composite z-score [12] | composite z-score [13] | z-score [14] | composite z-score [15] | composite z-score [16] | composite z-score [17] | composite z-score [18] | composite z-score [19] | composite z-score [20]
COc1ccc([Si](C)(C)[C@@H]2[C@@H](CC(=O)N(CCO)Cc3ccccc3)O[C@]3(C(=O)N(Cc4ccc(N5C(=O)c6cccc7cccc5c67)cc4)c4ccccc43)[C@H]2C)cc1 | 1.57 | 0.655 (inactive) | 0.27 (inactive) | 3.51 (inactive) | 1.63 | 0.309 (inactive) | -0.0785 | 0.77 | 0.223 | -0.116 | 1.17 | -0.0669 | 0.0161 | -1.33 (inactive) | 0.404 | 0.01 | 0.317 | 0.12 | 0.283 | 0.516
C=CC1c2cc(O)c(OC)cc2CCN1C (stereo not given) | -0.648 | -0.763 (inactive) | -0.819 (inactive) | 0.0904 (inactive) | 0.134 | -0.223 (inactive) | 0.0112 | -0.542 | -0.821 | -0.135 | 0.21 | 0.416 | 0.759 | 0.978 (inactive) | -0.169 | -1.24 | -0.534 | -0.332 | -0.26 | 0.725
CCCCCC1=C2CNC(Cc3ccccc3)(C(=O)OC)C=C2C(C)C1=O (stereo not given) | -0.488 | 0.194 (inactive) | -0.331 (inactive) | 1.2 (inactive) | 2.5 | -0.791 (inactive) | 0.226 | -1.49 | -0.638 | -0.0632 | 0.0442 | 0.926 | 1.37 | 73.6 (active) | -0.0286 | -1.16 | -0.779 | -0.733 | -1.84 | 1.47
CN(C)CCCNC(=O)[C@@]1(C)c2ccccc2C(=O)N(Cc2ccc(OC(F)(F)F)cc2)[C@H]1c1ccc(CO)cc1 | 1.21 | -1.7 (inactive) | -1.93 (inactive) | -1.42 (inactive) | 1.53 | 0.649 (inactive) | 0.0239 | -0.552 | -0.0992 | -0.229 | 1.33 | -0.0469 | 0.63 | 0.399 (inactive) | -0.365 | -0.417 | -0.786 | -0.811 | -0.912 | 0.462
C=CCC(OC(C)=O)[C@@H]1[C@@H](N(Cc2cc3ccccc3o2)C(=O)c2cccc3ccccc23)c2cc(OCCCO)ccc2N1C(=O)c1ccc2ccccc2n1 (stereo not given in full) | 0.109 | 0.472 (inactive) | -0.8 (inactive) | 0.12 (inactive) | 0.588 | 1.06 (inactive) | -0.0285 | 0.728 | -0.127 | -0.182 | -0.408 | 0.749 | 0.317 | -0.73 (inactive) | 0.169 | 0.0025 | 0.3 | -0.0659 | 0.121 | 1.1
COC(=O)[C@@]1(Cc2ccccc2)[C@H]2c3cc(C(=O)N(C)C)n(CCO)c3C[C@H]2CN1C(=O)c1ccccc1 | 0.805 | 0.136 (inactive) | 0.612 (inactive) | 0.26 (inactive) | 4.04 | -0.508 (inactive) | 0.381 | -0.779 | 1.02 | 0.418 | 0.621 | 1.25 | 1.21 | 0.395 (inactive) | 0.909 | 0.594 | -0.745 | -0.181 | -0.994 | -0.206
N#Cc1ccc(NN2C(C(O)C3CC=CCC3)C=CC3C(=O)N(c4ccccc4)C(=O)C32)cc1 (stereo not given) | 0.995 | 0.609 (inactive) | 0.773 (inactive) | 1.99 (inactive) | 3.5 | -0.645 (inactive) | -0.0873 | 0.179 | 1.1 | 0.0149 | 0.602 | 0.417 | 0.728 | 1.6 (inactive) | 1.09 | 0.79 | 1.44 | 1.38 | -0.141 | 1.25
O=C1C[C@@](C(=O)O)(c2ccc([N+](=O)[O-])cc2)[C@@H](c2ccc(CO)cc2)N1C1CCCCC1 | 1.54 | 1.24 (inactive) | -1.36 (inactive) | 1.05 (inactive) | 3.12 | 0.397 (inactive) | 0.0909 | 0.333 | 1.15 | -0.0409 | 0.869 | 0.366 | 0.495 | 0.185 (inactive) | 0.869 | 0.582 | 0.369 | 1.1 | 0.649 | 0.633
COC(=O)[C@H](Cc1ccccc1)N1CC2=CCCC=C[C@@H]2[C@H]1[C@H](O)Cc1ccccc1 | 0.438 | -1.09 (inactive) | -2.01 (inactive) | -0.172 (inactive) | 0.626 | -0.496 (inactive) | -0.0632 | 1.15 | 0.215 | -0.111 | 1.33 | -0.192 | -0.306 | -0.477 (inactive) | 0.363 | 0.171 | -0.244 | 0.525 | 0.29 | 0.702
COC(=O)[C@]1(CCC(=O)OC(C)(C)C)N=C(c2ccc(OCCCO)cc2)O[C@@H]1c1ccccc1N=[N+]=[N-] | 1.42 | 1.15 (inactive) | -0.491 (inactive) | 33.8 (active) | 2.08 | 0.217 (inactive) | 0.0664 | 0.677 | 0.361 | -0.127 | 0.911 | 0.254 | 0.855 | -0.229 (inactive) | 0.49 | -0.107 | -0.287 | 0.168 | -0.281 | 0.809
C=CCOC(=O)[C@H]1[C@@H]2C(=O)O[C@@H](c3ccccc3)[C@@H](c3ccccc3)N2[C@@H](c2ccc(OCCOC(=O)[C@@H]3C[C@@H]4C(=O)N[C@@H](CCCCNC(C)=O)C(=O)N4[C@@H]3c3cccc(OCCO)c3)cc2)[C@]12C(=O)Nc1ccccc12 | 1.54 | 0.591 (inactive) | 0.633 (inactive) | 2.18 (inactive) | 2.36 | -0.471 (inactive) | 0.0636 | 1.34 | 1.06 | -0.0103 | 1.43 | 0.171 | 0.042 | 0.736 (inactive) | 0.794 | 1.32 | 0.793 | 0.726 | 0.698 | 0.239
